# From PubChem BioAssay (NCI)
# This is part of a sample that, as a whole, favours compounds with a hit. Of some 83,000 tested, about 20% had one in any assay.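 Results are percent growth after 48 hours of single-concentration exposure. 100 means growth as in untreated cells, lower positive values show inhibition; negative values down to -100 show cell death.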 Activity calls are given as the source filed them. The calls were made as follows: active = growth percent below 10; inactive = the rest.
# Tested on: MDA-MB-468 breast
# Assay: NCI-60 one-dose screen, 48 h (100 = growth as untreated, 0 = no growth, -100 = all killed)
# Conditions: 10 µM unless noted
row,SMILES,growth
1,COc1cc(/C=C/c2c(C(C)=O)c(C)nc3ccccc23)cc(OC)c1OC,-4.86% (active)
2,O=C(Nc1nc2ccc([N+](=O)[O-])cc2s1)Nc1ccccc1Cl,58.5% (inactive)
3,O=S(=O)(Nc1ccc(I)cc1Cl)c1ccc(-c2cnc(C3CC3)o2)cc1,20.1% (inactive)
4,O=C1CSC(=S)N1/N=C/c1ccc(Cl)s1,105% (inactive)
5,CCOC(=O)c1cn2c3c(cc(F)cc3c1=O)C(CC)c1ccccc1C2 (centres undefined),99.4% (inactive)
6,C/C(=N\NC(=S)N1CCCC1)c1ccccn1,-31.9% (active)
7,O=c1[nH]c2ccc(Cl)cc2c2ccccc12,68.1% (inactive)
8,CCCNc1nc(N(C)O)nc(N(C)O)n1,21.5% (inactive)
9,COc1ccc(-c2c3c(N)nc(-c4ccncc4)nc3nc3c2c(C)nn3-c2ccccc2)cc1,72.7% (inactive)
10,CCCCCCCCCCSC(=N)N (tested in a mixture with another compound),-9.42% (active)
11,N#Cc1c(-c2ccc(F)cc2)cc(-c2cccc(Cl)c2)[nH]c1=O,81.4% (inactive)
12,CCOC(=O)C1=NN(c2ccccc2)C(=O)/C1=C\N1C(=O)CC(=O)NC1=S,114% (inactive)
13,CC(C)C[C@H](C(=O)N[C@H](C(N)=O)C(C)C)N1CC=CCN(OCc2ccccc2)S1(=O)=O,105% [2.5 µM] (inactive)
14,COc1ccccc1C1OC2=Nc3cc(C)c(C)cc3NC2C1=O (centres undefined),66.2% (inactive)
15,c1ccc(-c2n(Cc3ccc4ccccc4c3)c3ccccc3[n+]2Cc2ccc3ccccc3c2)cc1,-35.4% (active)
16,COc1ccc2nc3ccccc3c(NCCNCCO)c2c1,-72.9% (active)
17,CCOC(=O)C1(Cc2ccccc2)CCN(Cc2cccc(OC)c2O)CC1,-9.39% (active)
18,CCOc1nc(-c2ccccc2)cc2c(O)c(C(=O)NC(C)C)[nH]c(=O)c12,101% (inactive)
19,CS(=O)(=O)N1CCN(Cc2cc3nc(-c4cccc5[nH]ncc45)nc(N4CCOCC4)c3s2)CC1 (tested in a mixture with another compound),-47.9% (active)
20,C[C@@H]1C(=O)N(C[C@@H](Cc2ccccc2)NC(=O)OCc2ccccc2)[C@]1(Cc1ccccc1)C(=O)OCc1ccccc1,26.1% (inactive)

row,SMILES,growth
1,O=c1oc2c(cnc3ccccc32)cc1-c1cccc(Cl)c1,104% (inactive)
2,C=Cc1cc[n+](CCCCCCCCCCCC)cc1,102% (inactive)
3,COC(=O)/C=C1\SC(=Nc2ccc(C(F)(F)F)cc2)N(CCc2c[nH]c3ccccc23)C1=O,-66.3% (active)
4,COC(=O)c1ccc2c(c1)n(Cc1ccc3ccccc3c1)c[n+]2Cc1ccc2ccccc2c1,-19% (active)
5,Nc1n[nH]c2cc(F)c([C@@H]3Nc4c(F)cc5[nH]ncc5c4[C@H]4C5CCC(C5)[C@@H]34)cc12 (some centres undefined),-0.149% (active)
6,O=C(CSc1oc(-c2ccccc2)nc1S(=O)(=O)c1ccccc1)Nc1ccc(F)cc1,50.1% (inactive)
7,O=c1[nH]cc(/C=N\Nc2ccccc2)c(=O)[nH]1,90.7% (inactive)
8,COc1cc(-c2nc(-c3ccccc3)[nH]c2-c2ccnc(NCCCNS(=O)(=O)c3cccc(F)c3)n2)ccc1F,85.1% (inactive)
9,COc1cccc(-c2nc3occn3c2-c2ccnc(NCCNS(=O)(=O)c3cccc4ccccc34)n2)c1,98.1% (inactive)
10,CCNNC(=O)[C@@H]1[C@H](c2cc(OC)c(OC)c(OC)c2)c2cc3c(cc2[C@H](O)[C@H]1CO)OCO3,7.05% (active)
11,NC(=O)NS(=O)(=O)c1ccc(N2N=C(C(F)(F)F)CC2c2cc(C(F)(F)F)cc(C(F)(F)F)c2)cc1 (centres undefined),70.1% (inactive)
12,COc1ccccc1N1C(=N)S/C(=C\c2ccc(OCc3ccccc3F)cc2)C1=O,5.85% (active)
13,COc1ccc(S(=O)(=O)NCCCNc2nccc(-c3c(-c4cccc(N)c4)nc4sccn34)n2)cc1,78.7% (inactive)
14,O=c1n(CC2CO2)c(=O)n(CC2CO2)c(=O)n1CC1CO1 (centres undefined),56.7% (inactive)
15,CCN(CC)CCOc1nc2ccc(OC)cc2c2c1-c1ccc(OC)cc1C2=O,51.9% (inactive)
16,C#CCOc1c(OC)cc(C(=O)/C(C)=C/c2cccc(N=[N+]=[N-])c2)cc1OC,24.2% (inactive)
17,O=c1c2c(=NCCCN3CCCC3)cc3c(=O)n(CCCN4CCCC4)c(=O)c4c(NCCCN5CCCC5)cc(c(O)n1CCCN1CCCC1)c2c4-3,-62.2% (active)
18,CC(=O)OC[C@]12CC[C@@H]([C@@H](C)C(N)=O)[C@@H]1[C@H]1CC[C@@H]3[C@@]4(C)CC[C@H](OC(C)=O)C(C)(C)[C@@H]4CC[C@@]3(C)[C@]1(C)CC2,-40.4% [100 µM] (active)
19,CCN(CC)c1ccc(/C=N/NC(=O)c2ccccc2Nc2ccnc(C(F)(F)F)c2)c(O)c1,24.7% (inactive)
